Assay outcomes from PubChem BioAssay.
Hits are enriched below; roughly 7% of the tested compounds scored in any of these assays.
JMJD2A Tudor: inhibitors of human JMJD2A Tudor domain; O75164; AlphaScreen JMJD2A-Tudor / H3K4me3 peptide binding; Potency, µM (series often up to 114 µM), inactives show at the highest dose activity change, negative = inhibition, most hits filed as inhibitors; actives 4.4% (n = 390,000); also: potency is read from the fitted curve at half-maximal effect; % is scaled to controls: 0 for no effect and ±100 for the full control effect; nearly all actives have a fitted effect of over 50% in size
BAZ2B inh: inhibitors of human BAZ2B bromodomain; Q9UIF8; actives 4.4% (n = 360,000); Potency, µM (series often up to 114 µM), inactives show top-dose activity change, negative = inhibition, actives largely listed as inhibitors; AlphaScreen BAZ2B-H3K14Ac peptide displacement; also: potency is read from the fitted curve at half-maximal effect; % is scaled to controls: 0 for no effect and ±100 for the full control effect; nearly all actives have a fitted effect of over 60% in size
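BAZ2B 50 nM plus b-H3(5-23)K14Ac 50 nM, PBS pH 7.4/0.01% Tween-20, 30 min RT; compound added (max 110 uM), 30 min RT; streptavidin donor/Ni-chelate acceptor beads 10 ug/mL final, 20 min dark; AlphaScreen read.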
PLK1 PBD block: PLK1 (human) polo-box domain binding inhibition | P53350 | Plk1 PBD binding of FITC phosphopeptide, fluorescence polarization | Potency, µM, inactives show max response, negative = inhibition, usual class: inhibitors | actives 2.8% (n = 360,000) | AID 720504; also: potency is read from the fitted curve at half-maximal effect; series mostly up to about 57 µM; % is scaled to controls: 0 for no effect and ±100 for the full control effect; nearly all actives have a fitted effect of over 65% in size
HP1b binding inh: blocks HP1-beta chromodomain binding to methylated histone tails | P83916 | AlphaScreen HP1-beta / biotin-H3K9me3 peptide binding | Potency, µM (top dose mostly 114 µM), for the others: at the highest dose activity change, negative = inhibition, hits mostly inhibitors | actives 0.56% (n = 390,000); also: potency is read from the fitted curve at half-maximal effect; nearly all actives have a fitted effect of over 70% in size
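HP1-beta protein (50 nM final) preincubated 30 min at room temperature with biotinylated H3(1-18)K9me3 peptide (50 nM) in PBS pH 7.4, 0.01% Tween-20, then compound added for 30 min. AlphaScreen streptavidin donor/nickel chelate acceptor beads (10 ug/mL final), 30 min dark, luminescence read.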
PI5P4Ka inh: PI5P4K alpha (human) kinase inhibition; PI5P4Kalpha enzyme, ADP-Glo luminescence, 60 min; active compounds read low; max response, %; actives 1.2% (n = 330,000); active = max response of -50% or lower; inconclusive = between -30% and -50%; inactive = -30% or higher; also: value at the top dose of about 77 µM; % is scaled to controls: 0 for no effect and ±100 for the full control effect
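ADP-Glo luminescence end-point read after a 60 min room-temperature kinase reaction of PI5P4Kalpha plus substrate, initiated with ATP at 5 microM final. Buffer: 0.038 M HEPES pH 7.4, EGTA, 0.1% CHAPS, 5% DMSO.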
GCN5L2 inh: GCN5L2 (KAT2A) acetyltransferase inhibition | Q92830 | GCN5L2 HAT assay, ThioGlo1 CoA-SH fluorescence | Potency, µM (highest dose often 58.9 µM), for inactives: top-dose activity change, negative = inhibition, most hits filed as inhibitors | actives 0.21% (n = 390,000); also: potency is read from the fitted curve at half-maximal effect; % is scaled to controls: 0 for no effect and ±100 for the full control effect
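GCN5L2 (20nM final) in 50mM HEPES, 0.1mM EDTA pH 7.5, 0.01% Tween-20 was preincubated 15 min at room temperature with compound, then given ThioGlo1 (50uM), H3(1-25) peptide (75uM) and acetyl-CoA (70uM); CoA-thiol fluorescence (Ex340/Em540) was read at 0 and 20 min.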
* hit, by the source's call; ? = inconclusive; . = not tested or not shown; [ ] = another dose, or the depositor's remark. Unless noted, calls follow the shape of the dose curve; as a rule, active = well fitted curve in the direction sought with a large enough effect; inconclusive = small, poorly fitted or top-dose-only effect, or another doubt; inactive = no such curve, though single readings can be large; an effect the other way counts as inactive or inconclusive.

SMILES	JMJD2A Tudor	BAZ2B inh	PLK1 PBD block	HP1b binding inh	PI5P4Ka inh	GCN5L2 inh
Cc1nc2ccccc2c(=O)n1/N=C/c1ccc2ccccc2c1O	?	?	-6%	12%	3	8%
Cc1ccc(C(=O)NC(=S)NCC2CCCO2)cc1 (stereo unspecified)	-2%	-14%[57.1 µM]	-1%	27%	4	-7%
Cn1nnnc1Sc1ncnc2scc(-c3ccccc3)c12	-3%	2%	-7%	17%	-52*	-4%
Cc1ccc(-c2nn(-c3ccccc3)cc2NC(=O)c2ccccc2)cc1	-9%	10%	0%	28%	5	-8%
O=C(O)c1ccc(Nc2ccc(Cl)c(Cl)c2)c([N+](=O)[O-])c1	-35%	-37%	-6%	2%	-52*	1%
CCCc1nc2ccc(Cl)cn2c1Cc1ccccc1	.	.	-14%	.	-4	.
CCOc1ccc(-c2nc(CSCC(=O)N3CCN(c4cccc(OC)c4)CC3)c(C)o2)cc1	56µM*	?	-11%	?	0	-11%
O=C(CSc1n[nH]c(=O)n1-c1cccnc1)N1CCOCC1	-9%	-1%	-17%	28%	0	0%
c1cc2nc(C34CC5CC(CC(C5)C3)C4)[nH]c2cn1	22µM*	50µM*	-4%	?	-9	-3%
COc1ccc(Cc2nnc(NC(=O)c3ccccc3F)s2)cc1	-14%	-19%	-28%	2%	-8	-1%
CC(C)OC(=O)c1c(N)sc2c1CCCC2	?	.	24µM*	-36%	.	.
Cc1cccc(C)c1NC(=O)NCCc1c[nH]c2ccccc12	-21%	?	.	5%	.	-10%
CCC1CN(C(=O)N2CCC(C(=O)NCc3cccc(F)c3)CC2)c2cc(C)ccc2O1 (stereo unspecified)	-24%	?	.	-10%	.	-11%
O=C(Oc1ccc(=O)n(-c2ccccc2)n1)c1ccc(Cl)cc1	-27%[11.4 µM]	8%	?	51%	2	-11%
O=C(Nc1ccc(C(=O)N2CCCCC2)cc1)C1CCC1	5%	.	-5%	48%	-11	.
CN1CCN(c2cc(N3CCN(C(=O)c4ccco4)CC3)c3c4c(onc24)-c2ccccc2C3=O)CC1	40µM*	16µM*	27%	?	-17	-3%
CCOC(=O)[C@]12CCC=C1N(Cc1cccc3ccccc13)C(=O)[C@H](CC(=O)NCCc1ccccc1OC)C2	.	.	-6%	.	14	.
COc1ccccc1OCC(=O)NCC1(N(C)C)CCCCC1	-4%	-3%	.	38%	.	-5%
O=c1ccnc(Sc2ncccc2[N+](=O)[O-])[nH]1	-8%	3%	27µM*	51%	7	0%
CCOC(=O)Nc1ccc2c(c1)Nc1ccccc1S2	40µM*	28µM*	-3%	-42%	.	-14%
CCCC(=O)NC(c1ccco1)c1cc([N+](=O)[O-])c2cccnc2c1O (stereo unspecified)	-20%[11.4 µM]	7.9µM*	?	54%	-23	-5%
CC(=O)c1ccc(-c2ccc(/C=C(/Sc3n[nH]c(C)n3)C(=O)O)o2)cc1	?	?	-22%	13%	-15	?
COc1cc(/C=C2/C(=N)N3C(=NC2=O)SN=C3S(=O)(=O)C(C)C)ccc1OC(=O)c1ccco1	-31%	56µM*	21µM*	-7%[57 µM]	-75*	-20%
COC(=O)CCN(C(=O)c1c(C)oc2ncnc(N3CCOCC3)c12)c1ccccc1	-5%	16%[57.1 µM]	.	43%	.	26%
Cc1cccc2cc(C3CC(c4cccs4)=NN3C(=O)CCC(=O)O)c(Cl)nc12 (stereo unspecified)	32µM*	?	27µM*	0%	-11	16%
COc1ccc(NC(=O)CSc2nnc(-c3cccnc3)o2)c(OC)c1	-10%	2%	21µM*	-21%	-4	-4%
COc1cc(C(=O)N2CC(=O)Nc3ccc(C)cc3C2c2ccc(F)cc2)cc(OC)c1OC (stereo unspecified)	0%	4%	.	56%	.	-6%
COC(=O)[C@H](CC(C)C)NC(=O)NCc1ccc(Cl)cc1	13%	-1%	-4%	30%	1	1%
O=C(CSc1cccc[n+]1[O-])c1cccs1	-9%	-12%	24µM*	15%	5	-5%
